Bioassay records: PubChem, The Scripps Research Institute Molecular Screening Center
M1 PAM = human CHRM1 positive allosteric modulation; CHO-K1 hM1, Fluo-8 calcium fluorescence, ACh EC20; 0% = ACh EC20, 100% = maximal ACh; activation, % at 3 µM; hit rate 0.088% among 360,000; AID 588819; in the data active = activation above about 19%, passing the limit was not always enough
M4 antag = blocks acetylcholine activation of human M4 receptor | P08173 | CHO-hM4 cells, ACh EC80, Fluo-8 calcium fluorescence | inhibition, % at 3 µM | hit rate 0.73% among 360,000;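 active = inhibition above its plate's cutoff, the mean inhibition of sample wells plus 3 SD, cut at about 27% in these data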;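 also: 0% = acetylcholine EC80 with DMSO and 100% = DMSO without agonist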
Target sequence (P08173 whole entry, looked up): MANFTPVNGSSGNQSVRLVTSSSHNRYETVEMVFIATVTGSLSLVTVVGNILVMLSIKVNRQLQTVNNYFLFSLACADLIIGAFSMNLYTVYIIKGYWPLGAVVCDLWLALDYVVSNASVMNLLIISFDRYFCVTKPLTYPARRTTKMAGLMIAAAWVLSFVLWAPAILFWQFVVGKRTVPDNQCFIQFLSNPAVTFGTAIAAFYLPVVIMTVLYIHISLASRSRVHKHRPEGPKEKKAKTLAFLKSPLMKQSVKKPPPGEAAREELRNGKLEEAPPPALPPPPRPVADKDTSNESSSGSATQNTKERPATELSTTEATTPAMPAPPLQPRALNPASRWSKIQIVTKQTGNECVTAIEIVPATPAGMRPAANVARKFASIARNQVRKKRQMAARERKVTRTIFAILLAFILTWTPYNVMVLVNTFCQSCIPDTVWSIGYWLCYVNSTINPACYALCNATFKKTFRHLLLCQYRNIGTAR
CHRM1 agonist = activates human CHRM1 receptor. activation, % at 3 µM. P11229. CHO-K1 hM1, Fluo-8 calcium fluorescence, agonist mode; 0% DMSO, 100% acetylcholine EC100. hit rate 0.33% among 360,000;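 active = activation above the run's mean compound activation plus 3 SD, cut at about 16% in these data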;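 also: peak over basal fluorescence ratio within a 140 s kinetic read after compound addition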
CHRM1 antagonist = antagonists of human M1 muscarinic receptor | P11229 | CHO-K1 hM1, Fluo-8 calcium fluorescence, ACh EC80 antagonist | inhibition, % at 3 µM | hit rate 1.3% among 360,000 | AID 588852;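 active = percent inhibition above its own plate's cutoff, namely the mean of that plate's compound wells plus 3 SD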;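 also: peak over basal fluorescence ratio during 140 s after agonist addition; 0% = ACh EC80 plus DMSO and 100% = DMSO alone without agonist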
M4 PAM = CHRM4 positive allosteric modulation. CHO-K1 hM4/Gqi5, Fluo-8 calcium fluorescence, ACh EC20; 0% = ACh EC20, 100% = maximal ACh. hit rate 0.4% among 360,000. P08173. AID 624126. activation, % at 3 µM;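 active = activation above its plate's cutoff, the mean activation of sample wells plus 3 SD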
M4 ag = CHRM4 agonism in calcium assay; CHO-K1 hM4/Gqi5, Fluo-8 calcium fluorescence; vehicle 0%, full acetylcholine response 100%; activation, % at 3 µM; hit rate 0.14% among 360,000;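 active = activation above the run mean over all test wells plus 3 SD, cut at about 32% in these data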;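 also: peak over basal fluorescence ratio per well then scaled between controls; 0% = DMSO wells and 100% = acetylcholine at EC100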
* = called active by the depositor; . = no result given. Only some compounds are listed: those with a hit (about 2.2% of all), similar ones and a draw of the others.

SMILES | M1 PAM | M4 antag | CHRM1 agonist | CHRM1 antagonist | M4 PAM | M4 ag
O=C(Nc1ccccc1)c1ccc(CN2CCc3ccccc3C2)cc1 | -11 | -1 | -13 | -6 | -5 | 2
CC1CCC(C(C)C)C(OC(=O)Cn2c(-c3ccc(Br)cc3)[n+](C)c3ccccc32)C1 (configuration not stated) | -29 | 2 | -16 | 23* | -13 | 3
OC(COC(c1ccccc1)c1ccccc1)CN1CCN(c2ccccn2)CC1 (configuration not stated) | -26 | 8 | -8 | 42* | -16 | 5
CCc1ccc(NC(=S)NCc2cccnc2)cc1 | 1 | -6 | -5 | -4 | 5 | 1
O=C(NC1CCCCC1)N1CCN(c2ccc([N+](=O)[O-])cc2)CC1 | -15 | 3 | 0 | 27* | -9 | 10
COc1ccc(OCCNC(=O)C2(C)CCN2Cc2ccc3ccccc3c2)cc1 (configuration not stated) | -15 | 29* | -7 | 17 | -13 | 10
Cc1ccc(NC(=O)c2ccc([N+](=O)[O-])o2)c(C)c1 | 10 | -5 | -2 | -17 | 9 | 0
Cc1cccc(NC(=O)CSc2nc3ccccc3c(=O)n2C)c1C | -20 | 8 | 2 | 33* | -8 | 13
Cc1nc2nc(SCC(=O)NCCCN3CCOCC3)nn2c(C)c1Cc1ccccc1 | 0 | 4 | -7 | 2 | -8 | 1
CC1(C2CCC3C4CCC5CC6(CCC5(C)C4C(=O)CC32C)OCCO6)OCCO1 (configuration not stated) | 25* | -18 | -5 | -24 | 9 | 1
O=C(Nc1ccc(N2CCOCC2)cc1)C1CC1 | 5 | -2 | -2 | -11 | 10 | 1
CC1CCN(C(=O)CSc2nnc3c(n2)[nH]c2ccc(F)cc23)CC1 | 5 | 3 | -4 | -10 | 1 | 2
CCCCCCN1CC(O)=C(c2ccccc2)C1=N | -3 | -1 | -2 | 6 | 5 | 1
O=C(COc1ccc(Cl)cc1Cl)NC(=O)NC1CCCC1 | -10 | -5 | -7 | 2 | 8 | -2
C(=C\c1ccccc1)/CN1CCN(C(c2ccccc2)c2nnnn2-c2ccc3c(c2)OCCO3)CC1 (configuration not stated) | -25 | 32* | -7 | 95* | -16 | 3
CCOc1ccc(CCN2C(=S)N([C@@H](Cc3ccc(O)cc3)CN3CCC[C@@H]3CN3C(=S)NC[C@@H]3Cc3ccccc3)C[C@@H]2CC(C)C)cc1 | -5 | -3 | -8 | 7 | -2 | 0
COc1ccc(CSc2ccc(-c3nc4ccccn4c3NCc3ccccc3)cc2OC)cc1 | -11 | 16 | -3 | 17 | -8 | 9
COc1ccc(OCCCC(=O)OCC(=O)N2CCN(S(=O)(=O)c3ccc(C)cc3C)CC2)cc1 | 4 | -1 | 11 | 9 | 4 | 12
CSc1ccc(CN2CCC(C)(Oc3cccc(F)c3)C2)cc1 (configuration not stated) | -12 | 0 | -8 | 12 | -8 | 0
CC(C)(C#CC(O)(c1ccccc1)c1ccccc1)N1CCCCC1 | -29 | 47* | -9 | 93* | -16 | 1
O=C(c1cc(COc2cccc(C(F)(F)F)c2)on1)N1CCC(c2ccccc2)CC1 | -5 | -3 | -2 | 3 | -3 | 2
Cc1ccc(S(=O)(=O)N2C[C@@H]3CCCC[C@@H]3[C@@H](C)[C@H]2c2cn(Cc3ccccc3)c3ccccc23)cc1 | 0 | -12 | -2 | 2 | 0 | 0
O=c1[nH][nH]c(-c2ccccc2)c1C=Nc1ccc(F)cc1F | 10 | -4 | -3 | 1 | 21* | 2
c1ccc(C[C@H]2CN=C(Nc3ccccc3)N2CCCC2CCCC2)cc1 | -13 | -9 | -8 | 22 | -12 | 11
O=C1C=CC(=Nc2cccc3c2C(=O)c2ccccc2-3)O1 | 5 | 15 | 4 | -11 | 1 | 67*
SMILES | M1 PAM | M4 antag | CHRM1 agonist | CHRM1 antagonist | M4 PAM | M4 ag
COc1ccccc1NC(=O)N1CCc2[nH]c3ccc(F)cc3c2C1 | -10 | 6 | 26* | -17 | 1 | 4
CCC(C(=O)Nc1ccc(C(=O)Nc2ccccc2C(=O)O)cc1)c1ccccc1 (configuration not stated) | 19 | -3 | 0 | -13 | 17* | -2
OC(C#CCN1CCCC1)(c1ccccc1)c1ccccc1 | -25 | 98* | -7 | 100* | -18 | 1
Cc1cccnc1C(NC(=O)C1CCN(Cc2ccccc2)CC1)c1ccc(F)cc1 (configuration not stated) | 0 | -1 | -3 | -7 | 1 | 2
O=C(COc1cccnc1[N+](=O)[O-])Nc1ncc(Cl)cc1Cl | 15 | -18 | 0 | -11 | 25* | 2
Cc1noc(C)c1NC(=O)N(C)C[C@H]1OCCCC[C@@H](C)Oc2ccc(NC(=O)Nc3ccc(F)cc3)cc2C(=O)N([C@@H](C)CO)C[C@H]1C | 6 | 1 | -5 | -10 | -3 | 1
O=C(CSc1ccc(-c2nc3ccccc3[nH]2)cn1)Nc1ccc(S(=O)(=O)NC2CC2)cc1 | -2 | 31* | -8 | 14 | -21 | 9
O=C1NC[C@@H](CCCCN2C[C@H](Cc3ccccc3)N(CC3CCCCC3)C(=O)C2=O)N(CC2CCCCC2)C1=O | . | -12 | . | . | 7 | 59*
COCCn1c(SCC(=O)NC2CC2)nnc1-c1ccco1 | 1 | -4 | -1 | -2 | -7 | 1
CNc1sc(C(=O)c2ccccc2F)c(N)c1-c1nc2ccccc2s1 | 13 | 34* | -2 | -1 | 22 | 3
Cc1ccc(S(=O)(=O)N2CCN(c3cc4c(cc3[N+](=O)[O-])n(C)c(=O)n4C)CC2)cc1 | -22 | -36 | 0 | 52* | -5 | 13
CCCCCCN1C=CC(=C/C=C(\C#N)C(=O)OCC)C=C1 | -38 | 36* | 150* | 60* | -21 | 253*
CCOC(=O)Nc1nc2ccccc2s1 | 14 | -1 | 0 | -7 | -4 | 1
CCOC(=O)Cn1c(=O)oc2cc(S(=O)(=O)NC3CCCc4ccccc43)ccc21 (configuration not stated) | -2 | 1 | 1 | 1 | 6 | 6
COC(=O)c1ccc(CN2CCCC(CCC(=O)NCc3ccc(C)o3)C2)cc1 (configuration not stated) | -29 | 59* | 53* | 87* | -20 | 0
CC(C)CC1=NN(C(=O)c2ccncc2)C(O)(C(F)(F)F)C1 (configuration not stated) | 9 | -6 | -4 | -11 | 10 | 1
CCOc1cc(/C=C\[N+](=O)[O-])ccc1OCC(=O)Nc1ccccc1C | 26* | 9 | 4 | -9 | 5 | 1
COc1ccc(N2C(=O)CC(Cc3ccccc3)C2=O)cc1 (configuration not stated) | 10 | 4 | -6 | -4 | 5 | 2
